Source: PubChem BioAssay (Tox21)
Several values for one entry are separate records, joined by “and”; a condition that tells them apart may be missing. Equal entries are not always repeated. Results filed as inconclusive are left out. Activity calls are given as the source filed them. Unless noted, calls come from the whole dose curve; as a rule, active = well fitted curve in the direction sought with a large enough effect in the repeat runs; inconclusive = weak or mixed curves; inactive = no such curve, though single readings can be large; an effect the other way counts as inactive or inconclusive.

Columns and labels:
[1] = qHTS assay for small molecules that induce genotoxicity in human embryonic kidney cells expressing luciferase-tagged ATAD5 (AID 651632); note: nearly all actives have a fitted effect of over 15% in size; note: potency is the fitted concentration of half-maximal effect
Method in brief: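 Reporter cells (HEK293T) express luciferase-tagged ATAD5, a protein that accumulates after DNA damage. Treat 16 hr at 37C/5% CO2, add Amplite, wait 30 min at RT, and read luminescence.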

[2] = qHTS assay for small molecule agonists of the p53 signaling pathway - cell viability (AID 651633; calls by dose curve; note: nearly all actives have a fitted effect of over 30% in size; note: potency is the fitted concentration of half-maximal effect)
Method in brief: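 p53RE-bla cells, seeded at 4,000 per well and rested 5 h at 37 C/5% CO2, received compounds in DMSO for 16 h at 37 C. CellTiter-Glo was then added, and luminescence was read after 30 min at room temperature to gauge cytotoxicity.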

[3] = qHTS assay for small molecules that induce genotoxicity in human embryonic kidney cells expressing luciferase-tagged ATAD5 - cell viability (AID 651634; calls by dose curve; note: nearly all actives have a fitted effect of over 25% in size; note: potency is the fitted concentration of half-maximal effect)
Method in brief: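 Seeding of 2,000 HEK293T ATAD5-luciferase cells per well preceded pin-tool compound transfer. Plates sat 15.5 hr at 37C under 5% CO2, then fluorescence was read after 30 min with CellTiter-Fluor.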

[4] = qHTS assay for small molecule disruptors of the mitochondrial membrane potential - cell viability (AID 720634; calls by dose curve; note: nearly all actives have a fitted effect of over 20% in size; note: potency is the fitted concentration of half-maximal effect)
Method in brief: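 Measuring cytotoxicity alongside mitochondrial potential, the screen quantified ATP by luminescence in HepG2 cells after 1 hr compound incubation and a 30 min room-temperature CellTiter-Glo step.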

[5] = qHTS assay for small molecule disruptors of the mitochondrial membrane potential (AID 720635); note: potency is the fitted concentration of half-maximal effect
Method in brief: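 HepG2 cells (2,000/well) attached overnight at 37C, then took compound for 1 hr at 37C, 5% CO2. Mito-MPS dye was added for 30 min; fluorescence was read at 490/535 nm (monomers) and 540/590 nm (aggregates).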

[6] = qHTS assay to test for compound auto fluorescence at 590 nm (red) in HepG2 cells (AID 720674)
Method in brief: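 Rose Bengal sodium served as the red fluorophore standard. HepG2 monolayers (overnight attachment, MEM with 10% FBS) were exposed to test compounds for 1 hr at 37 C and read at Ex 540/Em 590 nm.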

[7] = qHTS assay to test for compound auto fluorescence at 460 nm (blue) in HEK293 cells (AID 720678)
Method in brief: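 After cell attachment (4-5 hr, 37C), compounds were pinned onto HEK293 monolayers in 10% dialyzed FBS medium. The blue channel (405/460 nm) was read following overnight culture. Equivalency was calculated against triamterene.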

[8] = qHTS assay to test for compound auto fluorescence at 590 nm (red) in HEK293 cells (AID 720679)
Method in brief: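 Plates of HEK293 cells (10% dialyzed FBS) are treated with 23 nL compound or DMSO vehicle after a 4-5 hr attachment period, incubated overnight at 37C, and read for red fluorescence at 540/590nm.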

[9] = qHTS assay to test for compound auto fluorescence at 460 nm (blue) in HEK293 cell free culture (AID 720681)
Method in brief: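 Test compounds were pinned into cell-free culture medium (DMEM with 10% FBS) and fluorescence was read directly at Ex/Em 405/460 nm. Signals were expressed as fluorescence equivalents of triamterene, with DMSO vehicle as control.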

[10] = qHTS assay to test for compound auto fluorescence at 535 nm (green) in HEK293 cell free culture (AID 720682)
Method in brief: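 Green-channel intensity (Ex/Em 485/535 nm) was recorded from compound-treated wells containing only DMEM with 10% FBS. Fluorescein provided the equivalency standard.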

[11] = qHTS assay to test for compound auto fluorescence at 590 nm (red) in HepG2 cell free culture (AID 720684)
Method in brief: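 Measured in medium alone (MEM containing 10% FBS) following pintool addition of compound; emission at 590 nm with 540 nm excitation, referenced to Rose Bengal sodium.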

[12] = qHTS assay to test for compound auto fluorescence at 460 nm (blue) in HepG2 cell free culture (AID 720685)
Method in brief: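 Compound (23 nL) or DMSO pinned into cell-free MEM with 10% FBS; blue fluorescence read at 405/460 nm excitation/emission, expressed as auto-fluorescence equivalency to triamterene.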

[13] = qHTS assay to test for compound auto fluorescence at 535 nm (green) in HepG2 cell free culture (AID 720686)
[14] = qHTS assay to test for compound auto fluorescence at 460 nm (blue) in HepG2 cells (AID 720687)
Method in brief: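 Cells (2,000/well in MEM with 10% FBS) attached overnight at 37 C, then were exposed to compound or DMSO for 1 hr at 37 C, 5% CO2. Fluorescence read at Ex/Em 405/460 nm, expressed as triamterene-equivalent signal.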

[15] = qHTS assay to test for compound auto fluorescence at 535 nm (green) in HepG2 cells (AID 720675)
[16] = qHTS assay to test for compound auto fluorescence at 535 nm (green) in HEK293 cells (AID 720680)
[17] = qHTS assay to test for compound auto fluorescence at 590 nm (red) in HEK293 cell free culture (AID 720683)
Method in brief: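 Tox21 10K library compounds were pinned into cell-free DMEM with 10% FBS and fluorescence was read at excitation 540 nm. Activity is expressed as Rose Bengal sodium equivalency.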

[18] = target: Glucocorticoid receptor (Homo sapiens) (UniProt P04150); test: qHTS assay to identify small molecule agonists of the glucocorticoid receptor (GR) signaling pathway (AID 720691; active = well fitted activation curve with a large enough effect in the signal ratio in the repeat runs, not every such curve was filed as active; the % refers to the signal ratio); details: GR-bla HeLa, beta-lactamase reporter ratio, 18 h; activation: at 62.4 µM (top of the series)
Method in brief: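 Reporter read-out: fluorescence intensity following 2 h room-temperature LiveBLAzer B/G FRET substrate loading. Prior step: GR-bla HeLa cells held 4 h, then treated 18 h at 37 C.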

[19] = target: Glucocorticoid receptor (Homo sapiens) (UniProt P04150); test: qHTS assay to identify small molecule antagonists of the glucocorticoid receptor (GR) signaling pathway (AID 720692; active = well fitted inhibition curve with a large enough effect in the signal ratio in the repeat runs, not every such curve was filed as active; the % refers to the signal ratio; note: potency is the fitted concentration of half-maximal effect)
Method in brief: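 Dexamethasone (5 nM final) stimulated a stably integrated GRE-beta-lactamase reporter in HeLa cells during 18 h co-incubation with compounds; signal was quantified as fluorescence intensity of B/G FRET substrate after 2 h.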

Measured: Potency

Sequence of Glucocorticoid receptor (Homo sapiens) (P04150 whole entry, looked up): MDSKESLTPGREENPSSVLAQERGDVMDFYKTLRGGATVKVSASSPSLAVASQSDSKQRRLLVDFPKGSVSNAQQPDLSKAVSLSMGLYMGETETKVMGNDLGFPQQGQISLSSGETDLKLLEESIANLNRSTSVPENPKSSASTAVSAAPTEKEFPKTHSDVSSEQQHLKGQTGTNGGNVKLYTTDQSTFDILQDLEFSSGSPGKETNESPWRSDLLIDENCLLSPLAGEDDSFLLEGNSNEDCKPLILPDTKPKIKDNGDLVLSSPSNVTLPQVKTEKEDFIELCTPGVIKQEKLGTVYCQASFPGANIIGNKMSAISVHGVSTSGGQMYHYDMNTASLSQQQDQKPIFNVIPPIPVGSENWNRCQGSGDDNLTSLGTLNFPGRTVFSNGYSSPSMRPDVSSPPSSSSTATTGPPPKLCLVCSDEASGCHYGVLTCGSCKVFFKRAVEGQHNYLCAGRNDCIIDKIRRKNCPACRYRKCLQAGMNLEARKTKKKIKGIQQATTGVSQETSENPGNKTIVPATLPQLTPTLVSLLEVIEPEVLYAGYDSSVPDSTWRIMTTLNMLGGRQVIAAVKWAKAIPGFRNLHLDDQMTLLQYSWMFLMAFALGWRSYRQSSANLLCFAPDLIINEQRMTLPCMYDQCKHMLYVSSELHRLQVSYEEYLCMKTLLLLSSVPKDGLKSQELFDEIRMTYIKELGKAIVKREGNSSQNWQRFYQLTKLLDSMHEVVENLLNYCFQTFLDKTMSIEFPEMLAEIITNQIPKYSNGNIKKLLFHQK

Cc1ccc(-n2nc(C(C)(C)C)cc2NC(=O)Nc2ccc(OCCN3CCOCC3)c3ccccc23)cc1
active: [5] 18.8 µM
not listed: [15] | [16] | [17] | [18] | [19]
inactive: all other assays above

CCCCN(CCCC)c1ccc(C(=O)c2ccccc2C(=O)O)c(O)c1
active: [2] 17.4 µM
not listed: [5] | [17] | [18] | [19]
inactive: all other assays above

Nc1ccc(N)c2ccccc12
active: [2] 15.3 µM | [3] 15.3 µM | [4] 13.7 µM | [5] 0.153 µM
not listed: [8] | [13] | [15] | [16] | [18] | [19]
inactive: all other assays above

Oc1ccc2c(c1)-c1ccccc1C2
active: [5] 9.69 µM
not listed: [4] | [13] | [17] | [18] | [19]
inactive: all other assays above

CN(C)C(=O)C1(N2CCCCC2)CCN(CC[C@@]2(c3ccc(Cl)c(Cl)c3)CN(C(=O)c3ccccc3)CCO2)CC1
active: [2] 64.1 µM | [3] 64.1 µM
not listed: [4] | [5] | [18] | [19]
inactive: all other assays above

CC(C)C(C)(C)C(C)(C)C(C)(C)S
not listed: [4] | [5] | [10] | [13] | [18] | [19]
inactive: all other assays above

CCCCCCCCOc1ccccc1C(=O)Nc1ccc(C(=O)OCC[N+](C)(CC)CC)cc1
active: [2] 23.7 µM | [5] 31.2 µM
not listed: [8] | [15] | [18] | [19]
inactive: all other assays above

CC(C)(C)CC(C)(C)c1ccc(OCCOCC[N+](C)(C)Cc2ccccc2)cc1
active: [2] 29.8 µM and 61.1 µM | [3] 29.8 µM and 68.5 µM | [5] 11.9 µM and 21.7 µM
not listed: [4] | [8] | [13] | [16] | [18] | [19]
inactive: all other assays above

C=CC(=O)OCCn1c(=O)n(CCOC(=O)C=C)c(=O)n(CCOC(=O)C=C)c1=O
active: [1] 5.45 µM | [2] 27.3 µM | [3] 27.3 µM
not listed: [5] | [18] | [19]
inactive: all other assays above

CC(C)(C)CC(C)(C)c1ccc(O)c(Cc2ccc(Cl)cc2Cl)c1
active: [2] 13.3 µM | [3] 23.7 µM | [5] 1.68 µM
not listed: [4] | [18] | [19]
inactive: all other assays above

CCCN(CCC)C(=O)C(CCC(=O)OCCCN1CCN(CCOC(=O)Cc2c(C)n(C(=O)c3ccc(Cl)cc3)c3ccc(OC)cc23)CC1)NC(=O)c1ccccc1 (stereo not drawn)
active: [3] 26.6 µM
not listed: [5] | [18] | [19]
inactive: all other assays above

Nc1c(Cl)cc(Cl)cc1Cl
not listed: [5] | [12]
inactive: all other assays above

Cc1ccc(O)c2ncccc12
not listed: [5] | [8] | [16] | [18]
inactive: all other assays above

CC1=NC(C)OC1C (stereo not drawn)
active: [19] 34.7 µM
not listed: [8] | [12] | [15]
inactive: all other assays above
